For some assays here: Entries with a potency or affinity are not part of this list.
Key:
Parameters in all cases: scale not given: direction of the effect not stated beside the values
[1] = biological target: Protein translocase subunit SecA (Escherichia coli (strain K12)) (UniProt P10408); assay: Assay to Identify E. coli SecA ATPase Inhibitors; format: functional; conditions: 30 µM
[2] = biological target: T1, Ubiquitin-activating enzyme e1, putative (Leishmania donovani (strain BPK282A1)) (UniProt E9BSI1); assay: Leishmania donovani Ubiquitin Activating Enzyme (LdE1); format: functional; conditions: 30 µM
T1 sequence (whole entry): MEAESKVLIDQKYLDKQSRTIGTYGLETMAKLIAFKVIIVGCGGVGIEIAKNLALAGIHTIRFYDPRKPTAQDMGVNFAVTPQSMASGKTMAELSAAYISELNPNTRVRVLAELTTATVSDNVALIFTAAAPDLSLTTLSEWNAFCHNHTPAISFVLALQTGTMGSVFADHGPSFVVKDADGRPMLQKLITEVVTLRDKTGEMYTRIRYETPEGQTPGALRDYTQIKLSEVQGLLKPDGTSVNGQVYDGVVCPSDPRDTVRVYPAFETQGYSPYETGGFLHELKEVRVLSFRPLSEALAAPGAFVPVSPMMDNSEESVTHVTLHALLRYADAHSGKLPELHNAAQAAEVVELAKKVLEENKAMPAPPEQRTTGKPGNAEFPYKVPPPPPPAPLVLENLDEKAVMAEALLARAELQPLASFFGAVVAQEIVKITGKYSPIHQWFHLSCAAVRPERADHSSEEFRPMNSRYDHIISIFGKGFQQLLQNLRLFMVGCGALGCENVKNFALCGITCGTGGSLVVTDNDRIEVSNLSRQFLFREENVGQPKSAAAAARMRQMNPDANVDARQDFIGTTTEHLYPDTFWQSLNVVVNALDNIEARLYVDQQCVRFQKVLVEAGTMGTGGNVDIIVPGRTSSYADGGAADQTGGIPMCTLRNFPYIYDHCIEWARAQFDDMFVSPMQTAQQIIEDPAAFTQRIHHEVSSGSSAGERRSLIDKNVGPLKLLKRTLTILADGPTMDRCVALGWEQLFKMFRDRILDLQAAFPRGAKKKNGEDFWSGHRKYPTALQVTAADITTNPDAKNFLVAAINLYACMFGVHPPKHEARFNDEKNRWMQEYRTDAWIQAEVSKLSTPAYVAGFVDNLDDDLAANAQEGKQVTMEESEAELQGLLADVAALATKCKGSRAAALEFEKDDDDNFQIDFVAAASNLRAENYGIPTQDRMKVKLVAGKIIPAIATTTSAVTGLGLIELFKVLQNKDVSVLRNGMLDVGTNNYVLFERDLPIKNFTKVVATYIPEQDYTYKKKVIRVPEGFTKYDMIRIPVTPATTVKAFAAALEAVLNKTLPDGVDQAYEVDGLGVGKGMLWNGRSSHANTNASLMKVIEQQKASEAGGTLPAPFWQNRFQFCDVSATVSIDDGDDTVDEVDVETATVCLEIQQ

[3] = biological target: AMP-activated protein kinase, AMPK (Homo sapiens) (UniProt P54646+O43741+P54619+Q9UGJ0+Q9Y478+Q13131+Q9UGI9); assay: AMP-dependent Kinase enzyme assay. An in vitro enzyme assay that detects ADP turnover that is directly proportional to AMPK activity. This uses naive AMPK that is activated during the assay with MK-8722; format: functional; conditions: 30 µM
[4] = biological target: Sialic acid-binding Ig-like lectin 9 (Homo sapiens) (UniProt Q9Y336); assay: Hs-Siglec9 ALPHAscreen SOP 20170721; conditions: 10 µM
Trypanosoma cruzi = assay: Trypanosoma cruzi phosphomannomutase and mannose-1-phosphate guanylyltransferase assay; format: functional; conditions: 10 µM
[5] = biological target: T2, Arginase-2, mitochondrial (Homo sapiens) (UniProt P78540); assay: in vitro enzyme assay to detect the production of urea directly proportional to the activity of Arginase II; format: functional; conditions: 33.3 µM; note: in the data most compounds retested in dose-response had high values
T2 sequence (whole entry): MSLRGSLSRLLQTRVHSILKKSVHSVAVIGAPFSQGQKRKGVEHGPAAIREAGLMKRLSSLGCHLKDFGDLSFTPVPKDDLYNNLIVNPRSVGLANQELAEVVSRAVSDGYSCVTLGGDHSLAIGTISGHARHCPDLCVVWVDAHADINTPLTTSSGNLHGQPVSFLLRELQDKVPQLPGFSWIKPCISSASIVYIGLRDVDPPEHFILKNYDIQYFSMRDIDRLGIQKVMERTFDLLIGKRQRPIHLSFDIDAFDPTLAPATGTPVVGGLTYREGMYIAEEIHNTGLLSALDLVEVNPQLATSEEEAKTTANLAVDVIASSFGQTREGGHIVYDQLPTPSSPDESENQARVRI

[6] = biological target: T3, Proteasome subunit beta (Trypanosoma cruzi) (UniProt O96673); assay: Trypanosoma cruzi proteasome chymotrypsin-like activity (TcProtChymo) assay.; note: in the data most compounds retested in dose-response had high values; format: functional; conditions: 9.37 µM
T3 sequence (whole entry): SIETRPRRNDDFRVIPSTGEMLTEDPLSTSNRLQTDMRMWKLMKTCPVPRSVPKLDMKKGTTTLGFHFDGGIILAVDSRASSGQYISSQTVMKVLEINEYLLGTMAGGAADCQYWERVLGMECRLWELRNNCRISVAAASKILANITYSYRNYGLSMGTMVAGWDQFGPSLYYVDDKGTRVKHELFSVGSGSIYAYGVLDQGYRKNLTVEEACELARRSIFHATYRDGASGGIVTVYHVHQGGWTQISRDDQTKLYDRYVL

Homo sapiens = species on record: Homo sapiens; assay: To identify inhibition of the IFN signalling (Jak-Stat) pathway via expression of an eGFP reporter gene under the control of an IFN-stimulated response element (ISRE) containing MxA promoter.; format: functional; conditions: 30 µM
[7] = biological target: T4, Tyrosyl-tRNA synthetase, putative (Trypanosoma cruzi (strain CL Brener)) (UniProt Q4DSP6); assay: Trypanosoma cruzi tyrosyl tRNA synthetase (TcYRS) _High Tyrosine SOP; format: functional; conditions: 30 µM; note: in the data most compounds retested in dose-response had high values
T4 sequence (whole entry): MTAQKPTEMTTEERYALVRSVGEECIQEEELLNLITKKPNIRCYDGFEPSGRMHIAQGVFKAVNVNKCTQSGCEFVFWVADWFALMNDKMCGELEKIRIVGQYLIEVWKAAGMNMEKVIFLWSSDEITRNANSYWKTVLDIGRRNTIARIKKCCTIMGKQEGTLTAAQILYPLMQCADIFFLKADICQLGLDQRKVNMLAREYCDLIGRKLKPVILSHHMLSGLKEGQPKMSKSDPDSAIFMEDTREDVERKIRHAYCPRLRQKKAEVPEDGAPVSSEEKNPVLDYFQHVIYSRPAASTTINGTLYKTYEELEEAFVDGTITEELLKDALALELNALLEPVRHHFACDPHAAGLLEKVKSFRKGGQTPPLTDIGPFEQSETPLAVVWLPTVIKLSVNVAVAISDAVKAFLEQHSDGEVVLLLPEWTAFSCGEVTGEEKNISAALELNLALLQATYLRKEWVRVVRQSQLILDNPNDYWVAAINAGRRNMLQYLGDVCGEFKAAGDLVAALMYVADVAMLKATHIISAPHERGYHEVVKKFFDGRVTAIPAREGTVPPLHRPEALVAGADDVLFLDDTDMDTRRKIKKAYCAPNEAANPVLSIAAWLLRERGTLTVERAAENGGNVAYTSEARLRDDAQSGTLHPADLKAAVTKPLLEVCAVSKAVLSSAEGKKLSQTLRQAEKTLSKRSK

[8] = biological target: T4, Tyrosyl-tRNA synthetase, putative (Trypanosoma cruzi (strain CL Brener)); assay: Trypanosoma cruzi tyrosyl tRNA synthetase (TcYRS) SOP; format: functional; conditions: 30 µM
[9] = biological target: Chromo domain-containing protein 1 (Saccharomyces cerevisiae (strain ATCC 204508 / S288c) (Baker's yeast)) (UniProt P32657); assay: ScCHD-1 Enzyme Inhibition Assay; format: functional; conditions: 30 µM; note: in the data most compounds retested in dose-response had high values
Chain of Chromo domain-containing protein 1 (Saccharomyces cerevisiae (strain ATCC 204508 / S288c) (Baker's yeast)) (P32657 whole entry, the tested form may be a part): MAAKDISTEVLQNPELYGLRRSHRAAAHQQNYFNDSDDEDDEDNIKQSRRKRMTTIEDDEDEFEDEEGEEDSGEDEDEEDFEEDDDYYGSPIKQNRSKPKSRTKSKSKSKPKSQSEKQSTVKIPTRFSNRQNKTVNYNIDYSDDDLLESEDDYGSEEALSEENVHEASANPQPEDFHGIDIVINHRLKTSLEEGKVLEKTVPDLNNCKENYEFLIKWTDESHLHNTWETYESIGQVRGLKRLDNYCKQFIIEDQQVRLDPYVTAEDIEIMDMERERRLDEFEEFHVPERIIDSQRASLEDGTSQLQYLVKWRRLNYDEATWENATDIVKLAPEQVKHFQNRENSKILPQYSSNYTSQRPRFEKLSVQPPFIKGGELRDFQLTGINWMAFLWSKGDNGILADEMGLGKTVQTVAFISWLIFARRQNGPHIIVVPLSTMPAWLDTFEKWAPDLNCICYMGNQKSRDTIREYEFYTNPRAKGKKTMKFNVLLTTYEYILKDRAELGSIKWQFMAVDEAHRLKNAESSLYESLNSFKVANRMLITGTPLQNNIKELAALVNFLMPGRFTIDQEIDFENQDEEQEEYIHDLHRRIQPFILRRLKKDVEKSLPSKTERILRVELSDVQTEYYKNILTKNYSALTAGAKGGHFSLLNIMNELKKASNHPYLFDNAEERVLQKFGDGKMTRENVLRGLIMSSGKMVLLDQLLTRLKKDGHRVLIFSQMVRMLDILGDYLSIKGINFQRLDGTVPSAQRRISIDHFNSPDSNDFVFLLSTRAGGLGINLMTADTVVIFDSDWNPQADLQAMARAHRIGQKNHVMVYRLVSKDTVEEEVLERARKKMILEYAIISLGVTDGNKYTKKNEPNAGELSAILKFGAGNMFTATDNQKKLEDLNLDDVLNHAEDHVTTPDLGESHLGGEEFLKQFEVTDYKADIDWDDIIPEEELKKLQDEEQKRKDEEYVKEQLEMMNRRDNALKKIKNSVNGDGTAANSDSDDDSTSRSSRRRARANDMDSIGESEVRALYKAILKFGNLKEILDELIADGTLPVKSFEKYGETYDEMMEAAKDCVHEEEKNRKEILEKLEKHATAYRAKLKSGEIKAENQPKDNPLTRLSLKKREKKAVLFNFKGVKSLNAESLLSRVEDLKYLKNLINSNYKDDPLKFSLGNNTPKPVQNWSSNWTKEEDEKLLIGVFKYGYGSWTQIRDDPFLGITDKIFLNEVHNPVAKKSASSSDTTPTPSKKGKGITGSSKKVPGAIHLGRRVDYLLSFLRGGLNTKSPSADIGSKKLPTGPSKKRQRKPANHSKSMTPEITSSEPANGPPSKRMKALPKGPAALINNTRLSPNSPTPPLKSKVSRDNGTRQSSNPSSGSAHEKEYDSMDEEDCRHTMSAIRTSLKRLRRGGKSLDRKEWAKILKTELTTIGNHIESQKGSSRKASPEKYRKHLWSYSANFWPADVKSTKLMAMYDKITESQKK

Chain of Sialic acid-binding Ig-like lectin 9 (Homo sapiens) (Q9Y336 whole entry): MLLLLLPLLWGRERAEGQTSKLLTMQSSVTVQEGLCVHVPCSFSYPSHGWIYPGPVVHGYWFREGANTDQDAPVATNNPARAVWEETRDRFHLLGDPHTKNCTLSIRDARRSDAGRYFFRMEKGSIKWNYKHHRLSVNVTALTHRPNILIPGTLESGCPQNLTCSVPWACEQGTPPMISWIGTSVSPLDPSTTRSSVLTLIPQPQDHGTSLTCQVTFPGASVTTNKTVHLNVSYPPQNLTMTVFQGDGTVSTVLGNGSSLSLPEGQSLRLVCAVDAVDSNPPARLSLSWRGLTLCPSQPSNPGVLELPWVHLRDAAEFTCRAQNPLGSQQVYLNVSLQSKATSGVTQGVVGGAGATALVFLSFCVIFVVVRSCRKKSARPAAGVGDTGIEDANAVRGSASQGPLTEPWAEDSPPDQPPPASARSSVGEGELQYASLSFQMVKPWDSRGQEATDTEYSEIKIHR
Chain of Protein translocase subunit SecA (Escherichia coli (strain K12)) (P10408 whole entry): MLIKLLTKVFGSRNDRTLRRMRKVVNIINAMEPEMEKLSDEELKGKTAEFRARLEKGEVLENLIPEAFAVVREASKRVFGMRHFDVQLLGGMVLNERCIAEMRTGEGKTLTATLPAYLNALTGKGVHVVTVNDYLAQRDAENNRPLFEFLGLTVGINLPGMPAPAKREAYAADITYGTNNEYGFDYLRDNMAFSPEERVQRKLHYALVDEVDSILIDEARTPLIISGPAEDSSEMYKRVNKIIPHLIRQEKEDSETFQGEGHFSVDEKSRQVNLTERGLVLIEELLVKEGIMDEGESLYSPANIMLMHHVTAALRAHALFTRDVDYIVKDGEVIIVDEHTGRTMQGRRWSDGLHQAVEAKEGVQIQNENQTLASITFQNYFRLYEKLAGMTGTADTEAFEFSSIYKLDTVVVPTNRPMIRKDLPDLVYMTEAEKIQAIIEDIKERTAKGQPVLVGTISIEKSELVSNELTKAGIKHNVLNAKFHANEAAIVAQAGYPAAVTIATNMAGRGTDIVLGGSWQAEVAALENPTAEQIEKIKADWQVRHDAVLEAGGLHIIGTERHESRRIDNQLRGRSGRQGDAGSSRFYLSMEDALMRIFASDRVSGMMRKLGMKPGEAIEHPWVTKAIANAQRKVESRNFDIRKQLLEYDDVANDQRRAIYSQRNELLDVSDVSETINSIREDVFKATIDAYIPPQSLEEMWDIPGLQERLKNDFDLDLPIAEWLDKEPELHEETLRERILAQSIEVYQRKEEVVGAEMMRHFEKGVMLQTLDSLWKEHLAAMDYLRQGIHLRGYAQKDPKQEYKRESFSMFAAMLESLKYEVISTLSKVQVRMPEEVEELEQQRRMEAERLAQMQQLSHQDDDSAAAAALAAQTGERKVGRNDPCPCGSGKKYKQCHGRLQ

Compound	Percent Effect [1]	Percent Effect [2]	Percent Effect [3]	Percent Effect [4]	Percent Effect (Trypanosoma cruzi)	Percent Effect [5]	Percent Effect [6]	Percent Effect (Homo sapiens)	Percent Effect [7]	Percent Effect [8]	Percent Effect [9]
Cc1nn(C)c(Cl)c1C1CCCN1C(=O)c1nccnc1N (stereo not given)	-2.73%	16.2%	-10.8%	-6.66%	-3.3%	0.802%	12.4%	1.8%	7.39%	18.5%	-6.71%
Cc1nc(C)n(CC2CCCCN2CC(=O)Nc2cccnc2)n1 (stereo not given)	-1.75%	4.17%	-8.52%	22%	3.98%	9.71%	8.25%	-0.793%	5.26%	10.3%	-2.02%
CCN(CC)C(=O)c1ccn(COc2cc(C)cc(C)c2)n1	-0.199%	22.7%	-7.15%	1.4%	-0.982%	-5.81%	14.1%	41.2%	4.23%	12.8%	-12.1%
O=C(Cn1ccnc1)N1C[C@@H]2CC[C@H](Oc3ccccc3)[C@@H]2C1	-4.17%	9.46%	7.42%	-4.28%	2.77%	-1.16%	16.2%	12.3%	3.23%	11.7%	-11.8%
Cc1ccc(CN2Cc3nnn(C)c3C(COCCN(C)C)C2)s1 (stereo not given)	-6.87%	2.7%	-1.39%	-1.89%	-5.57%	-3.72%	4.89%	15%	2.15%	8.64%	-3.26%
COc1ccc(C(=O)N(Cc2cnn(C)c2)C(C)C)cc1Br	-4.7%	0%	-7.42%	8.74%	6.44%	-2.52%	-1.61%	-4.21%	2.46%	11.1%	-4.6%
Cc1nc(CN2CCCCC2Cn2cncn2)nc2ccccc12 (stereo not given)	-2.07%	26%	-3.54%	-19.4%	3.23%	1.47%	20.1%	2.22%	10.5%	23.5%	-22.8%
CN1CCOC(CNCc2nc(-c3ccccc3)cs2)C1 (stereo not given)	-3.28%	-12.7%	-8.45%	1.64%	5.95%	-1.9%	1.39%	-25.8%	1.48%	1.27%	4.02%
COCCN1CCC(CN(CC2CCCO2)C(=O)COC)CC1 (stereo not given)	-4.47%	15.3%	-11%	28.6%	7.09%	4.86%	5.79%	-0.94%	3.16%	15.4%	-9.34%
NCC(c1ccccc1)N1CCc2sccc2C1 (stereo not given)	-1.09%	7.89%	-9.46%	-3.01%	-3.41%	-5.92%	17.6%	5.62%	8.51%	18.2%	-3.07%

— ChEMBL document CHEMBL3988442, “University of Dundee, Small-Polar-MMV Screening Library” (2021)
